Source: PubChem BioAssay (NCI)
About 79,000 compounds went through this panel and 15% of them were active in at least one assay; those are over-represented in the sample as a whole. Activity calls are given as the source filed them. Rule as the data show it: active = growth inhibition above about 70%; inactive = the rest.

Assay: NCI Yeast Anticancer Drug Screen. Data for the mlh1 strain (AID 171);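 also: 0% = growth of vehicle-treated control cultures of the same strain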
Settings: S. cerevisiae mlh1 strain growth inhibition, active compounds read high
Procedure: Growth inhibition of yeast strains with defined genetic alterations is measured as a screen for potential anti-cancer activity. Selected strains with alterations in DNA damage repair or cell cycle control were exposed to compounds and growth inhibition was measured relative to vehicle treated controls. The strain used in this assay is mlh1

Measured: growth inhibition

Cn1c(-c2ccc(/C=N\N3CCN(/N=C/c4ccc(-c5c[n+]6ccccc6n5C)cc4)CC3)cc2)c[n+]2ccccc12
inactive: at 1.2 µM -17% | at 3.7 µM -13% | at 11.0 µM 3% | at 33.0 µM 57%
active: at 100.0 µM 90%

CCc1c[n+]([O-])c(C)cc1[N+](=O)[O-]
inactive: at 1.2 µM -1% | at 3.7 µM -1% | at 11.0 µM 3% | at 33.0 µM 7% | at 100.0 µM 29%

COC(=O)C1(C)CCc2c(ccc3ccccc23)C1=O (stereo not given)
inactive: at 1.2 µM -2% | at 3.7 µM 2% | at 11.0 µM 7% | at 33.0 µM 5% | at 100.0 µM 32%

COc1cc2cc3c4cc(OC)c(OC)cc4cc[n+]3c(C)c2cc1OC
inactive: at 1.2 µM -34% | at 3.7 µM -28% | at 11.0 µM -35% | at 33.0 µM -39% | at 100.0 µM -49%

COc1ccc(/C=C/C(=O)c2ccccc2)cc1OC
inactive: at 1.2 µM 20% | at 3.7 µM 19% | at 11.0 µM 17% | at 33.0 µM 67%
active: at 100.0 µM 95%

CC(C)OC(=O)c1ccc(CCc2cc(O)c(Br)cc2O)cc1
active: at 3.7 µM 70% | at 11.0 µM 71% | at 33.0 µM 72% | at 100.0 µM 94%
inactive: at 1.2 µM 55%

CCN(CC)Cc1cc(Nc2c3ccccc3nc3c2[nH]c2ccccc23)cc(CN(CC)CC)c1O
inactive: at 1.2 µM 1% | at 3.7 µM 2% | at 11.0 µM 1% | at 33.0 µM 1% | at 100.0 µM 7%

O=C(c1ccc([N+](=O)[O-])cc1)C1N=NCC1c1ccccc1 (stereo not given)
inactive: at 1.2 µM -1% | at 3.7 µM 0% | at 11.0 µM 3% | at 33.0 µM 5% | at 100.0 µM 64%
